The results in this text go back to PubChem BioAssay AID2685 (National Center for Advancing Translational Sciences (NCATS), 2010).

Screen size: about 320,000 compounds; about 2,100 (0.66%) were called active. About 53% were inconclusive and are not listed. The call rests on the fitted dose curve; in most records, active means well fitted inhibition curve with a large enough effect in the signal ratio, with a control signal flat (not every such curve was filed as active); inconclusive means small, poorly fitted or top-dose-only effect, or effect the other way, or a change in a side signal; inactive means flat fitted curve, though single readings scatter; the % refers to the signal ratio. The full list was thinned out, with actives kept by preference.
Potency means the concentration at half of the fitted maximal effect.

The assay is described as follows: qHTS Assay for Lipid Storage Modulators in Drosophila S3 Cells.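 On cell number change: cells counted by Cell Tracker Red CMTPX staining in the red channel.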 On lipid storage change, negative = inhibition: on the % scale 0 is the no-effect control and ±100 the full control effect. To be noted: BODIPY lipid droplet fluorescence, 18-24 h, cells fed with added oleic acid; cell number change: measured here: cell count max response; series mostly up to 46.1 µM; lipid storage change, negative = inhibition: at the top concentration. Summed up:
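Drosophila S3 cells loaded with oleic acid (400 uM, as added) and compounds at several concentrations; lipid droplets imaged by 488-nm laser-scanning cytometry, 500–530 nm intensity and object ratio to cell channel. Percent activity normalized to 20 uM Triacsin C.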
On to `O=C(Cc1ccc(F)cc1)NCCc1ccc(F)cc1`, for which the “lipid storage change, negative = inhibition” value was 0.497% (inactive) and the cell number change was found to be -3.73%.
The matching figures for `O=C(N/N=C/c1ccco1)c1cc(-c2cccc3ccccc23)n[nH]1`: -1.16% (inactive) and -16.1%.
The matching figures for `O=C(c1nc2ccc(Cl)cn2c1CN1CCCC(CO)C1)N1CCc2ccccc2C1` (configuration not stated): -5.28% (inactive) and 10.9%.
`COc1ccccc1C1(CC(=O)Nc2nccs2)CCOC(C(C)C)C1` (configuration not stated): the “lipid storage change, negative = inhibition” value is -11.8% (inactive).
Take `COc1ccccc1Nc1nnc(SCC(=O)c2cc(C)n(CC3CCCO3)c2C)s1` (configuration not stated): the “lipid storage change, negative = inhibition” value was 26% (inactive) and the cell number change turned out to be 4.55%.
In the case of `CCOC(=O)C1=C(Nc2ccccc2)CC(C)(O)C(C(=O)OCC)C1c1ccc(Cl)cc1` (configuration not stated), the Potency was 1160 nM (active) and the cell number change is 12.7%.
For the compound `Cc1ccc(-c2csc(NC(=O)c3cccc(S(=O)(=O)N4CCN(C)CC4)c3)n2)cc1`, the “lipid storage change, negative = inhibition” value is 12.3% (inactive) and the cell number change is 13%.
For `COc1ccc(C2C(C(=O)NCc3ccccn3)c3ccccc3C(=O)N2C)cc1OC` (configuration not stated), the result was inactive.
Regarding `O=C(NCCOc1ccccc1)C1CCCN1C(=O)c1cccs1` (configuration not stated), the “lipid storage change, negative = inhibition” value was -2.36% (inactive) and the cell number change was found to be -1.16%.
Consider `COCc1c(C(=O)N/N=C/c2c[nH]c3ccccc23)nnn1-c1nonc1N`, for which the Potency was 164 nM (active) and the cell number change was -1.35%.
In the case of `Cc1cc(C)c2c(=O)cc(C(F)(F)F)oc2n1`, the outcome was inactive and the cell number change was 15.1%.
As for `COc1ccc(OC)c(S(=O)(=O)NC2CC2)c1`, the “lipid storage change, negative = inhibition” value was -1.21% (inactive) and the cell number change amounted to -2.27%.
As to `COc1ccc(S(=O)(=O)CCC(=O)Nc2ccc(OC)cc2OC)cc1`, the “lipid storage change, negative = inhibition” value was -2.2% (inactive) and the cell number change stood at -8.69%.
In the case of `COCCNC(=O)C(=O)NCCN1CCOCC1`, the “lipid storage change, negative = inhibition” value was -0.917% (inactive) and the cell number change is -14.6%.
As to `CCOC(=O)C1(Cc2cccc(Cl)c2)CCCN(C(=O)c2cc(CC)on2)C1` (configuration not stated), the Potency is 2310 nM (active) and the cell number change was -22.9%.
Regarding `COCc1ccc(C(=O)Nc2ccccc2C(=O)NCc2cccnc2)cc1`, the result was inactive and the cell number change is 10.3%.
For `Cc1ccsc1/C=C/c1n[nH]c(=O)c(C#N)c1C`, the compound was classed as inactive and the cell number change is 22.2%.
With `CC(C)c1c(C(=O)N/N=C/c2cccnc2)nnn1-c1nonc1N`, the compound was classed as inactive and the cell number change stood at -22.2%.
Regarding `N#Cc1cc2c(nc1Cl)CCC2`, the “lipid storage change, negative = inhibition” value is 16.3% (inactive) and the cell number change amounted to 0.397%.
For `CC(C)CCNC(=O)CCc1nnc(COc2ccccc2)o1`, the result was inactive and the cell number change amounted to 3.37%.
With `Cc1ccc(-c2c(C(=O)N/N=C/c3c[nH]c4ccccc34)nnn2-c2nonc2N)cc1`, the Potency is 14600 nM (active) and the cell number change was -29.2%.
Take `Cc1ccc(-c2nc(C)sc2CC(=O)Nc2cccc(C)c2C)cc1`: the “lipid storage change, negative = inhibition” value was 0.0243% (inactive) and the cell number change was found to be 6.08%.
For the compound `O=C(C1CCN(c2nnc(-n3cccc3)s2)CC1)N1CCCCC1`, the call was inactive.
`Cc1cnc(C(=O)Nc2cccc(-c3nnc4n3CCCCC4)c2)cn1`: the “lipid storage change, negative = inhibition” value was 3.04% (inactive) and the cell number change stood at 3.24%.
The matching figures for `COc1ccc(NS(=O)(=O)c2cc(NC(=O)Cc3c(F)cccc3Cl)ccc2OC)cc1`: 6.88% (inactive) and -6.83%.
As to `O=C(CSc1nc2c(c(=O)n1-c1ccc(F)cc1)SCC2)N1CCCC1`, the “lipid storage change, negative = inhibition” value was -0.194% (inactive) and the cell number change was -5.69%.
The matching figures for `Cc1c2cnn(CC(=O)NCc3ccccn3)c(=O)c2c(C)n1Cc1ccccc1`: 6.37% (inactive) and -4.61%.
Consider `Cc1ccc(-c2c(C(=O)N/N=C/c3ccc(C)o3)nnn2-c2nonc2N)cc1`, for which the Potency is 2060 nM (active) and the cell number change was -11.5%.
For the compound `COc1cc(C(=O)Nc2ccccc2N2CCOCC2)ccc1OCC(=O)N1CCOCC1`, the “lipid storage change, negative = inhibition” value is -20.4% (inactive).
Consider `CSc1ccc(Cl)c(C(=O)N2CCOc3ccccc32)c1`, for which the “lipid storage change, negative = inhibition” value is 3.65% (inactive) and the cell number change is -26.8%.
For `Cn1c(NC(=O)/C=C/c2c(F)cccc2Cl)cc(=O)n(C)c1=O`, the “lipid storage change, negative = inhibition” value was -6.34% (inactive) and the cell number change is 12.8%.
Turning to `C[C@H](NC(=O)C1CCN(S(=O)(=O)c2ccccc2)CC1)C(=O)NCc1ccc(F)cc1`, the “lipid storage change, negative = inhibition” value is 25.5% (inactive).
For the compound `O=C1CC(N2CCN(C/C=C/c3ccccc3)CC2)C(=O)N1CCc1ccccc1` (configuration not stated), the Potency is 3260 nM (active) and the cell number change was -18.6%.
Consider `COc1ccc(-n2c(=S)[nH]c3cc(C(=O)Nc4ccc(F)cc4)ccc3c2=O)c(OC)c1`, for which the Potency was 16400 nM (active) and the cell number change worked out at 32.1%.
In the case of `COc1ccc(CC(=O)Nc2c3c(nn2C(C)(C)C)CS(=O)(=O)C3)cc1OC`, the “lipid storage change, negative = inhibition” value is -9.19% (inactive) and the cell number change was 17%.
In the case of `CC(=O)N1N=C(c2c(-c3ccccc3)c3cc(C)ccc3[nH]c2=O)CC1c1ccco1` (configuration not stated), the “lipid storage change, negative = inhibition” value was 21.2% (inactive).
As to `CCCN(CC(=O)Nc1ccccc1OC)C(=O)CCC(=O)c1ccc(Cl)s1`, the “lipid storage change, negative = inhibition” value was -3.74% (inactive) and the cell number change was -12.8%.
Consider `COCCOC(=O)c1c(NC(=O)COC(=O)Cc2cccc(OC)c2)sc(C(N)=O)c1C`, for which the Potency was 6510 nM (active).
Consider `CC(C)N(C(=O)CSc1nnc(NC(=O)c2cccs2)s1)C(C)C`, for which the outcome was inactive and the cell number change was -20.6%.
The matching figures for `COc1ccc([N+](=O)[O-])cc1NC(=O)c1cccnc1`: “inactive” and 9.82%.
For `O=C(NCCCN1CCCCC1)c1ccc(CS(=O)c2ccc(F)cc2)o1` (configuration not stated), the compound was classed as inactive.
Regarding `O=C1CCCN1c1ccc(S(=O)(=O)N2CCCCC2)cc1[N+](=O)[O-]`, the “lipid storage change, negative = inhibition” value was 2.6% (inactive) and the cell number change was 14.2%.
With `Cc1cc(C)cc(C(=O)N2CCC3(CC2)NCCc2[nH]cnc23)c1`, the “lipid storage change, negative = inhibition” value was -13.7% (inactive).
Take `CCOC(=O)c1[nH]ncc1CN1CCCC(C(=O)c2ccc(SC)cc2)C1` (configuration not stated): the “lipid storage change, negative = inhibition” value is 1.75% (inactive) and the cell number change is 0.969%.
Regarding `C#CCOCCOCCOCCNc1nc(N2CCN(C(=O)[C@H](CCC(=O)O)n3cc(C(N)[C@H](C)CC)nn3)CC2)nc(N2CCN(C(=O)[C@H](CCC(=O)O)n3cc(C(N)[C@H](C)CC)nn3)CC2)n1` (some centres not stated), the outcome was inactive and the cell number change is -3.88%.
Turning to `CN1CCN(CCC(=O)Nc2ccc(F)c(F)c2)CC1`, the “lipid storage change, negative = inhibition” value was -5.86% (inactive) and the cell number change is -0.365%.
As for `Cc1ccc(NC(=O)c2cccs2)cc1NC(=O)c1cccc(F)c1`, the “lipid storage change, negative = inhibition” value is 16.8% (inactive) and the cell number change was 9.07%.
As for `Cc1cccc(NC(=S)NC(C)C(c2ccccc2)N2CCN(C)CC2)c1C` (configuration not stated), the “lipid storage change, negative = inhibition” value was -11.9% (inactive) and the cell number change stood at -10.3%.
